Source: PubChem (Sanford-Burnham Center for Chemical Genomics)
This is a sample that favours compounds with a hit; in the whole collection about 31% have one here.
PLAP activator: PLAP enzyme activators, biochemical, luminescence, HTS; Alkaline phosphatase, placental type (Homo sapiens), P05187; purified PLAP enzyme, luminescent substrate read-out; active compounds read high; activation fold at 20 µM; 1.2% of 96,000 active; in the data active means activation fold above about 2
CYP2C9 inh: blockers of cytochrome P450 2C9 activity – biochemical, luminescence, ADME assay, primary screen; CYP2C9 Supersomes, luciferin-H conversion; inhibition, % at 5 µM; 20% of 96,000 active;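 active means blocking of liver enzyme CYP2C9 beyond about 50% at 5 µM, limit read from the data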
Target sequence (P11712 whole entry, looked up): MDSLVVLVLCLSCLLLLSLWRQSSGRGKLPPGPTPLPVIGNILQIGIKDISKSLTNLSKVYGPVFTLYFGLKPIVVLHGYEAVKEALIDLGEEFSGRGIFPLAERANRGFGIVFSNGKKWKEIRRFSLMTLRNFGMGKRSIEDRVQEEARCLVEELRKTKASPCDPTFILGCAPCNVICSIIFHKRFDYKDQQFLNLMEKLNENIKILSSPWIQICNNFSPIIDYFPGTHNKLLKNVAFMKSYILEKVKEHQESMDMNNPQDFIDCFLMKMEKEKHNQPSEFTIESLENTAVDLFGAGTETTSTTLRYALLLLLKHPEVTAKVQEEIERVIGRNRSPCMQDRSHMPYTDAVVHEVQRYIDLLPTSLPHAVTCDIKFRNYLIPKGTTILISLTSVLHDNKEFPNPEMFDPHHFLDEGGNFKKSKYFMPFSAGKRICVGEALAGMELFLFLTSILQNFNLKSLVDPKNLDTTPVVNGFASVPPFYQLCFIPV
CYP2C19 inh: blockers of cytochrome P450 2C19 activity – biochemical, luminescence, ADME assay, primary screen; inhibition, % at 5 µM; CYP2C19 Supersomes, luciferin-H EGE luminescence, 30 min; AID 778, 2007; 21% of 96,000 active; P33261;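 active means CYP2C19 inhibition above a set limit at 5 µM in the primary screen, cut at about 50% in these data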;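 further: plate controls were negative control wells for no effect and 2.5 mM tranylcypromine positive control for full effect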
CYP2C9 activ: human CYP2C9 activators, primary screen, biochemical, luminescence | recombinant CYP2C9, luciferin-H conversion; active compounds read high; factor 1 = untreated enzyme, 0 = blocked | activation factor at 5 µM | 1.4% of 96,000 active | AID 1024, 2008;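 active means activation factor of 2 or more for CYP2C9 at a 5 µM dose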;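 further: 0 = sulfaphenazole-blocked wells and 1 = vehicle-only wells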
CYP2C19 act: human CYP2C19 activators, primary screen, biochemical, luminescence | Cytochrome P450 2C19 (Homo sapiens), P33261 | recombinant CYP2C19, luciferin-H EGE luminescence; active compounds read high; 0 = fully inhibited enzyme, 1 = untreated enzyme | activation factor at 5 µM | 96,000 tested, under 10 active;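 active means activation factor of at least 2 at 5 µM in the primary screen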;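 further: 0 = wells with 2.5 mM tranylcypromine and 1 = vehicle-only wells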
Numbers without * were called inactive.

SMILES	PLAP activator	CYP2C9 inh	CYP2C19 inh	CYP2C9 activ	CYP2C19 act
CCOc1ccc(C2C(C#N)=C(N)Oc3cc(C)n(Cc4ccco4)c(=O)c32)cc1OC (centres undefined)	1	16	4	0.8	1
Cc1occc1C(=O)NC(C)c1ccc2c(c1)OCO2 (centres undefined)	0.9	-3	62*	1	0.4
CCN1CCN(C(c2ccccc2OC)c2nnnn2C2CCCCC2)CC1 (centres undefined)	1.8	-14	-17	1.1	1.2
O=C(Cc1ccc(Br)cc1)N1CCN(c2ccccc2)CC1	0.9	88*	99*	0.1	0
Cc1cccc(N2CCN(C(=O)c3ccc(CS(=O)(=O)c4ccccc4C)o3)CC2C)c1 (centres undefined)	1.4	84*	58*	0.2	0.4
CC(C)c1ccc(N(C(=O)c2csnn2)C(C(=O)NC(C)(C)C)c2ccncc2)cc1 (centres undefined)	1.2	23	60*	0.8	0.4
O=C(NC1CCS(=O)(=O)C1)C1CCCCN1S(=O)(=O)c1ccc(Cl)cc1 (centres undefined)	1.1	91*	21	0.1	0.8
COc1ccc(C(=O)OC(C(=O)c2ccccc2)c2ccccc2)cc1 (centres undefined)	0.9	78*	58*	0.2	0.4
O=C(CSc1nnc(-c2cccnc2)n1Cc1ccco1)c1ccc(Br)cc1	1.6	80*	88*	0.2	0.1
CCCCn1c(=O)cc(N2CCOCC2)[nH]c1=O	1	-30	-21	1.3	1.2
O=C(Nc1ccc2c(c1)OCO2)C1CCCN(S(=O)(=O)c2cccs2)C1 (centres undefined)	1	68*	53*	0.3	0.5
COc1ccc(C2OC(=O)c3ccccc3S2)cc1 (centres undefined)	1	3	30	1	0.7
COC(=O)CSc1nc(N)c(C#N)c(-c2ccco2)c1C#N	1	15	-7	0.8	1.1
CN(C)S(=O)(=O)c1ccc(C(=O)N2CCN=C2SCc2cccnc2)cc1	1.3	-3	-9	1	1.1
Cc1cc(C)cc(NC(=O)CN2CCN(c3ncccn3)CC2)c1	1.7	24	26	0.8	0.7
Clc1ccc(SCc2cc(-c3ccccc3)no2)cc1	0.8	4	35	1	0.7
O=C(N/N=C\c1ccc(Cl)cc1Cl)c1sccc1-n1cccc1	0.9	51*	33	0.5	0.7
COc1ccc(CCNC(=O)CSc2ccc(-c3ccccc3)nn2)cc1OC	0.9	25	71*	0.8	0.3
CCCCCOP(=O)(OCCCCC)C1(NS(=O)(=O)c2ccccc2)C=CC(=O)c2ccccc21 (centres undefined)	1.1	56*	8	0.4	0.9
CCN(CC(N)=O)S(=O)(=O)c1ccc(Br)cc1	0.8	-10	17	1.1	0.8
O=C(NCCN1C(=O)C2C3C=CC(C3)C2C1=O)NCc1ccccc1 (centres undefined)	1	11	12	0.9	0.9
CCOC(=O)COc1ccc(S(=O)(=O)N2CCc3ccccc3C2)cc1	1.3	-49	56*	1.5	0.4
Nc1cc(N)nc(SCC(=O)N2CCc3ccccc32)n1	0.9	-145	13	2.5*	0.9
CC(C)CNC(=O)CCCc1ccccc1	1.1	42	83*	0.6	0.2
CCNC(=O)CN(c1ccc(CC)cc1)S(C)(=O)=O	0.9	-9	49	1.1	0.5
SMILES	PLAP activator	CYP2C9 inh	CYP2C19 inh	CYP2C9 activ	CYP2C19 act
O=C(NNS(=O)(=O)c1ccccc1[N+](=O)[O-])c1ccc(O)cc1	1	68*	40	0.3	0.6
CC1(C)Cc2ccccc2-c2nnc(-c3ccccn3)n21	1.1	14	-13	0.9	1.1
C=CCn1c(N)c(C(=O)Nc2cccc(C)c2)c2nc3ccccc3nc21	1.1	17	-7	0.8	1.1
O=C(COc1ccc(-c2nnco2)cc1)N1CCN(S(=O)(=O)c2ccc3ccccc3c2)CC1	1.3	-7	29	1.1	0.7
CCCN1Cc2cccc(C(=O)Nc3ccc(C)cc3)c2C1=O	1.1	14	0	0.9	1
Cc1ccc(Cn2ccc(NC(=O)c3cc(CC(C)C)on3)n2)cc1	0.9	90*	23	0.1	0.8
COc1ccccc1CNc1n[nH]c(NCc2ccccc2OC)n1	1.6	-47	-8	1.5	1.1
Cc1cc(C)n(-c2ccc(C(=O)OCC(=O)c3c(N)n(C)c(=O)n(C)c3=O)cc2)n1	1.2	11	20	0.9	0.8
O=C(c1ccc(F)cc1)N1CCN(c2ncccn2)CC1	0.8	3	53*	1	0.5
O=C(COC(=O)c1ccccc1C(=O)N1CCN(c2ccc(F)cc2)CC1)NCc1ccccc1	1.6	86*	82*	0.1	0.2
CCOC(=O)c1[nH]c(C)c(C(=O)Nc2cc(OC)ccc2OC)c1C	0.9	-96	25	2*	0.7
O=c1[nH]c(Cc2cccs2)nc2ccccc12	1.1	5	13	0.9	0.9
O=C(Nc1ccc(SC(F)F)cc1)c1ccc2nccnc2c1	0.9	20	9	0.8	0.9
O=C1OCCC1Sc1nc(-c2ccccc2)cs1 (centres undefined)	1.1	-109	87*	2.1*	0.1
O=C(c1cc(Cl)cc(Cl)c1)N1CCOCC1	0.9	-23	-3	1.2	1
CCCn1c(SCC(=O)Nc2c(CC)cccc2CC)nnc1C(C)C	1	49	58*	0.5	0.4
O=C(Cc1c(F)cccc1Cl)N1CCCC1	1.1	-16	-19	1.2	1.2
O=C1c2cnc3nc(SCc4ccc(Cl)cc4)nn3c2CC2c3ccccc3CCN12 (centres undefined)	1.5	51*	-4	0.5	1
Cc1nc([N+](=O)[O-])c(N2CCN(Cc3ccccc3)CC2)n1Cc1ccccc1	1.5	57*	54*	0.4	0.5
Cc1noc(C)c1CSc1nc2ccccc2n1C	1	62*	89*	0.4	0.1
O=S(=O)(c1ccc2nc(COc3ccc(Cl)cc3Cl)[nH]c2c1)N1CCOCC1	1.7	58*	51*	0.4	0.5
O=C(Nc1cccn(Cc2c(Cl)cccc2Cl)c1=O)c1c(Cl)cccc1Cl	1.1	40	16	0.6	0.8
CSc1cccc(NC(=O)CSc2nc3ccccc3o2)c1	0.9	38	53*	0.6	0.5
COc1cccc(N2CCN(CC(=O)Nc3nnc(-c4ccccc4)s3)CC2)c1	2*	78*	50*	0.2	0.5
COc1cccc(-c2cc3c(-n4cccc4)ncnc3o2)c1	0.9	9	4	0.9	1
